SMN2 splice enh: qHTS Assay for Enhancers of SMN2 Splice Variant Expression. actives 2.8% (n = 210,000). Potency, µM (highest dose often 46.1 µM), for the others: top-dose activity change, positive = activation, actives largely listed as activators. HEK293 SMN2-luciferase splicing reporter, luminescence, 30-36 h; further: % of control where 0% means no effect; nearly all actives have a fitted effect of over 55% in size
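HEK293 cells carry an SMN2 minigene-luciferase reporter in which exon 7 inclusion puts luciferase in frame. Cells were seeded at 2000 cells/well, attached for 10-12 hours, then exposed to compounds for 30-36 hours at 37C before ONE-Glo luminescence.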
uPA generation: qHTS for Inhibitors of Cell Surface uPA Generation; actives 0.31% (n = 330,000); Potency, µM (highest dose often 38.3 µM), for inactives: top-dose activity change, negative = inhibition, most hits filed as inhibitors; cell surface uPA generation assay, qHTS; active means well fitted inhibition curve with a large enough effect; inconclusive means small, poorly fitted or top-dose-only effect; inactive means no such curve, though single readings can be large or run the other way; tested in mouse RAW 264.7 cells; further: on the % scale 0 is the no-effect control and ±100 the full control effect; nearly all actives have a fitted effect of over 55% in size
NPC1 promoter act: qHTS Assay for NPC1 Promoter Activators. AID 485313, 2010. Huh7 NPC1 promoter luciferase reporter, 24 h. actives 2.4% (n = 320,000). Potency, µM (highest dose often 9.22 µM), inactives show at the highest dose activation, most hits filed as activators; further: % of control where 0% means no effect; nearly all actives have a fitted effect of over 60% in size
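Cells: Huh7 expressing luciferase under the NPC1 promoter, 1500/well. Seeded 2 h, compound added, incubated 24 h at 37 °C. Luciferase reagent, 10 min ambient, then luminescence.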
FLuc counter: qHTS profiling assay for firefly luciferase inhibitor/activator using purifed enzyme and Km concentrations of substrates (counterscreen for miR-21 project); actives 6.9% (n = 360,000); purified FLuc, Km substrates, luminescence inhibition; Potency, µM (top dose mostly 57.5 µM), for inactives: at the highest dose activity change, negative = inhibition, actives largely listed as inhibitors; Luciferin 4-monooxygenase (Photinus pyralis), P08659; AID 588342, 2011;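 further: plate controls were vehicle for no effect and reference inhibitor for full effect; nearly all actives have a fitted effect of over 55% in size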
Target sequence (P08659 whole entry, looked up): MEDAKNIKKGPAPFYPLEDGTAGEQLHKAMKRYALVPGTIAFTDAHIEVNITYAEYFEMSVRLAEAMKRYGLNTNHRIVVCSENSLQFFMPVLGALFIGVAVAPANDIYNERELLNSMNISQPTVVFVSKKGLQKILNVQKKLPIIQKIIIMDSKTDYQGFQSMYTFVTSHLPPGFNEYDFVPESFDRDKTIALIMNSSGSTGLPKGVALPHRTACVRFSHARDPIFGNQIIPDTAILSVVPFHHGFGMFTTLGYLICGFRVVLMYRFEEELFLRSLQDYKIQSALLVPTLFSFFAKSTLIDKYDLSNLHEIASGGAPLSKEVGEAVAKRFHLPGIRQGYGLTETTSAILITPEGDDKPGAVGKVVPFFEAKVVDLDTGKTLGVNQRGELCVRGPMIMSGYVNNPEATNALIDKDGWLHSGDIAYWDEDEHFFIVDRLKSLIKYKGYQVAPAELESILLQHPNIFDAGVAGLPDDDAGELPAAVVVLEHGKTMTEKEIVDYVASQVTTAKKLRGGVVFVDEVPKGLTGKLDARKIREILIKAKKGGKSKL
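Biochemical qHTS of compounds, final roughly 60 µM downward over six points, against 10 nM purified firefly luciferase using Km concentrations of substrates (10 uM D-luciferin, 10 uM ATP) in Tris acetate pH 7.5 buffer; luminescence output.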
Rab9 promoter act: qHTS Assay for Rab9 Promoter Activators | AID 485297, 2010 | Potency, µM (series often up to 9.22 µM), for inactives: at the highest dose activation, negative = inhibition, most hits filed as activators | Huh7 Rab9 promoter-luciferase reporter, luminescence, 24 h | actives 2.8% (n = 320,000); further: % of control where 0% means no effect; nearly all actives have a fitted effect of over 60% in size
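Luminescence read-out: Huh7 cells stably expressing Rab9-luciferase, treated 24 h with compound at 37 °C, then lysed with luciferase reagent for 10 min at ambient before reading.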
ELG1 genotox: qHTS screen for small molecules that induce genotoxicity in human embryonic kidney (HEK293T) cells expressing luciferase-tagged ELG1; Potency, µM (highest dose often 46 µM), for the others: at the top dose activity change, positive = activation, actives largely listed as activators; actives 1.3% (n = 330,000); HEK293T ELG1-luciferase reporter, luminescence, 16 h; further: % of control where 0% means no effect; nearly all actives have a fitted effect of over 60% in size
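ELG1-luciferase HEK293T cells, 2,000/well; compound pinned in; 16 hr, 37 °C, 5% CO2; ONE-Glo, 30 min RT; luminescence on CCD imager.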
Starred values were filed as active, the others as inactive. A selection: hits, their analogues and other compounds. The true share with any hit is near 7.3%. Unless noted, the call rests on the fitted dose curve; in most records, active means well fitted curve in the direction sought with a large enough effect; inconclusive means small, poorly fitted or top-dose-only effect, or another doubt; inactive means no such curve, though single readings can be large; an effect the other way counts as inactive or inconclusive. Potency means the concentration at half of the fitted maximal effect.

For O=C(/C=C/c1cccs1)Nc1ccncc1 the results were SMN2 splice enh 15%, uPA generation -9%, NPC1 promoter act 16%, FLuc counter 13µM*, Rab9 promoter act 27% and ELG1 genotox 18%.
O=C(Oc1cccc(Cl)c1)N1CCOCC1 was read as uPA generation 2%, NPC1 promoter act 0%, FLuc counter -2%, Rab9 promoter act -1% and ELG1 genotox -1%.
Screening Cc1[nH]n(-c2ccccc2)c(=O)c1/C=N/O returned SMN2 splice enh -20%, uPA generation 0%, NPC1 promoter act 0%, FLuc counter -16%, Rab9 promoter act 15% and ELG1 genotox 1%.
For CCCc1ccc(S(=O)(=O)N2CCC(Oc3ccc(-n4cnnn4)cc3)CC2)cc1 the results were SMN2 splice enh -6% and FLuc counter 2%.
Screening COc1cc(OC)c(OC)cc1/C=C1\SC(N2CCCCC2)=NC1=O returned uPA generation -3%, NPC1 promoter act -2%, FLuc counter 3.8µM*, Rab9 promoter act -2% and ELG1 genotox 9%.
`Cc1c(C(=O)Nc2ccc(Cl)cc2)c2ccccn2c1CCc1ccncc1` gave SMN2 splice enh -3%, uPA generation -26%, NPC1 promoter act inconclusive, FLuc counter 3µM*, Rab9 promoter act inconclusive and ELG1 genotox 3%.
For CN(C)/C=C1/C(=O)N(c2ccc([N+](=O)[O-])cc2)N=C1c1ccccc1 the results were SMN2 splice enh 10µM*, NPC1 promoter act inconclusive, FLuc counter 7.6µM*, Rab9 promoter act inconclusive and ELG1 genotox inconclusive.
For CN(C)c1ccc(/C=N\NC(=O)c2cccc3cc[nH]c23)cc1 the results were uPA generation inconclusive, NPC1 promoter act 22%, FLuc counter 12µM*, Rab9 promoter act inconclusive and ELG1 genotox inconclusive.
For C/C(=N\NC(=O)COc1ccc(C)cc1C(C)C)c1cc2ccccc2o1 the results were SMN2 splice enh 13µM*, uPA generation -12%, NPC1 promoter act 19%, FLuc counter 3.4µM*, Rab9 promoter act 11% and ELG1 genotox 2%.
For O=C(Nc1ccc(SC(F)F)cc1)c1ccccc1F the results were SMN2 splice enh 18µM*, uPA generation -3%, NPC1 promoter act 2.5µM*, FLuc counter 13µM*, Rab9 promoter act 1.8µM* and ELG1 genotox inconclusive.
For O=C(Nc1c(C(=O)Nc2cccc(F)c2)oc2ccccc12)c1cc2ccccc2o1 the results were SMN2 splice enh 12% and FLuc counter inconclusive.
`COc1ccccc1/C=C/C(=O)NCCC1=CCCCC1` gave SMN2 splice enh 11µM*, uPA generation 1%, NPC1 promoter act 4µM*, FLuc counter 11µM*, Rab9 promoter act 3.2µM* and ELG1 genotox inconclusive.
For CCOC(=O)N1CCN(C(=O)/C(=C/c2cccs2)NC(=O)c2cccs2)CC1 the results were uPA generation -16%, NPC1 promoter act 1%, FLuc counter -2%, Rab9 promoter act -10% and ELG1 genotox 16%.
`O=C(CNC(=O)c1ccccc1F)Nc1ccc2c(c1)CCC2` gave uPA generation -2%, NPC1 promoter act inconclusive, FLuc counter -19%, Rab9 promoter act inconclusive and ELG1 genotox inconclusive.
Screening CCOC(=O)N1CCN(C(=O)CSCc2ccccc2)CC1 returned SMN2 splice enh 11µM*, uPA generation 1%, NPC1 promoter act inconclusive, FLuc counter inconclusive, Rab9 promoter act inconclusive and ELG1 genotox 17%.
`CC1(C)CC(=O)c2c(O)cc(OCC(=O)N3CCN(c4ccccc4)CC3)cc2O1` gave uPA generation -7%, NPC1 promoter act 0%, FLuc counter 15µM*, Rab9 promoter act 0% and ELG1 genotox -6%.
